Entries with a potency or affinity are not part of this list. Results filed as inconclusive are left out. The source made the active and inactive calls. Unless noted, the rule behind the calls is not given here.

The nature of one assay: RMG-1 ovarian cancer cell viability loss – cherry-pick, dose response (AID 687029;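 active = signal drop whose fitted half-maximal concentration is at most twice the top valid dose, in every test run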;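 note: cells exposed to compound for 96 hours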). Conditions: RMG-1 viability, CellTiterGlo ATP luminescence, 96 h; series mostly up to 35 µM.
`CCOc1ccc(C(=O)O/N=C(\N)c2ccccn2)cc1`: the molecule was called inactive.
On the same count and under the same terms, next, `CC(=O)/C=C/n1c(=S)oc2ccccc21`: “inactive”; `O=C(NC1=C(NC2CCS(=O)(=O)C2)C(=O)c2ccccc2C1=O)c1ccccc1` (stereo not drawn): “inactive”; `CCS(=O)(=O)c1ccc(N=Nc2ccc(O)c3ncccc23)c(OC)c1`: “inactive”.
On the same count and under the same terms, next, `N#Cc1nccnc1S(=O)(=O)c1cccs1`: “inactive”.
On to `COc1ccc(OCc2cccc(C(=O)Nc3cc(C)on3)c2)cc1`, for which the result was inactive.
Turning to `Nc1nc(N)c2c(ccc3c2ccn3Cc2cccc([N+](=O)[O-])c2)n1`, the molecule was classed as inactive.
As for `CC(C)(C)OC(=O)NCCCC[C@H](NC(=O)c1[nH]cnc1C(=O)Nc1ccc(CNC(=O)OC(C)(C)C)cc1)C(=O)OC(C)(C)C`, the call was inactive.
On the same count and under the same terms, under `CCCCCCN(C(=O)CCl)c1ccccc1` stands “inactive”; under `CC(=NNc1ccc2ccccc2n1)c1ccccn1`, “inactive”.
The same measure, in the same setting: next, `CCOc1ccccc1NC(=O)c1nc(S(=O)(=O)Cc2cccc(C)c2)ncc1Cl`: “inactive”; `Cc1cc(Br)c(OCc2ccc(C(=O)N/N=C/c3ccc[nH]3)cc2)c(Br)c1`: “inactive”; `CN(C)CCNC(=O)c1cccc(-c2cnc3c(NC=O)cc(-c4cccc(C(F)(F)F)c4)cn23)c1`: “inactive”.
Still for that read-out and setting: next, `O=C(CCl)N(c1ccccc1)C1CCCCC1`: “inactive”; `O=C(Nc1ccc([N+](=O)[O-])cc1)C(=O)Nc1cccc(C(=O)O)c1`: “inactive”.
As for `COC1=CC(=O)c2c(ccc3ncnc(N)c23)C1=O`, the molecule was called inactive.
Still for that read-out and setting: under `CCN1CCN(Cc2ccc(NC(=O)c3ccc(C)c(NC(=O)c4c[nH]c5cc(C(F)(F)F)ccc5c4=O)c3)cc2C(F)(F)F)CC1` stands “inactive”.

A short description of another assay: IOSE-T80 viability loss, PAX8-independent line – cell-based, cherry-pick, selectivity assay for PAX8 inhibitor project, dose response (AID 687032;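 active = fitted half-maximal concentration for viability loss no higher than twice the top valid dose, in every repeat run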;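 note: cells exposed to compound for 96 h before reading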). The following applies: CellTiterGlo ATP luminescence, 96 h; series mostly up to 35 µM.
Take `C[C@@H]1CN([C@@H](C)CO)C(=O)Cc2cc(NS(=O)(=O)c3ccc(Cl)cc3)ccc2O[C@H]1CN(C)Cc1ccc(C(F)(F)F)cc1`: the molecule was called inactive.
On to `CNC[C@H]1Oc2ccc(NC(=O)NC(C)C)cc2CC(=O)N([C@@H](C)CO)C[C@@H]1C`, for which the molecule was classed as inactive.
The same measure, in the same setting: under `COc1cccc(S(=O)(=O)NCC(=O)Nc2ccc(C(C)(C)C)cc2)c1` stands “inactive”; under `Cc1ccc(S(=O)(=O)Nc2ccc3c(c2)C(=O)N([C@@H](C)CO)C[C@@H](C)[C@@H](CN(C)C)OCCCC[C@H](C)O3)cc1`, “inactive”.
On the same count and under the same terms, next, `COc1ccccc1CNC(=O)c1ccc2nc3[nH]c4ccccc4c3nc2c1`: “inactive”; `C[C@@H]1CN([C@@H](C)CO)S(=O)(=O)c2ccc(C#Cc3ccncc3)cc2O[C@@H]1CN(C)C(=O)C1CCCCC1`: “inactive”.

The next assay can be described thus: CMV-driven luciferase expression suppression in HEK293 – cell-based, luminescence, dry powder, counter-screen for Pax8 inhibitor project, dose response (AID 743020;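 active = signal-lowering compounds whose fitted half-maximal concentration is at or below twice the top tested dose in every run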;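 note: HEK293 cells stably expressing the CMV luciferase reporter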). Conditions: HEK293 CMV-luciferase reporter, SteadyGlo luminescence, 24 h; series mostly up to 35 µM.
Consider `CCCCn1c(O)c(N=NC(=O)Cn2c(C(F)(F)F)nc3ccccc32)c2ccccc21`, for which the result was inactive.
In the case of `COc1cc(OC)cc(C(=O)NCC(=O)OCC(=O)c2cc(C)n(Cc3ccco3)c2C)c1`, the molecule was called inactive.
Still for that read-out and setting: under `C[C@@H]1CN([C@@H](C)CO)C(=O)Cc2cc(NS(=O)(=O)c3ccc(Cl)cc3)ccc2O[C@H]1CN(C)Cc1ccc(C(F)(F)F)cc1` stands “inactive”; under `O=C(NCc1ccco1)C1CCCN(S(=O)(=O)c2ccc(Br)cc2)C1` (stereo not drawn), “inactive”.
For `CC1CN(CC(O)COC(c2ccccc2)c2ccccc2)CC(C)O1` (stereo not drawn), the molecule was classed as inactive.
Still for that read-out and setting: next, `CNC[C@H]1Oc2ccc(NC(=O)NC(C)C)cc2CC(=O)N([C@@H](C)CO)C[C@@H]1C`: “inactive”; `Cc1nnc(N/N=C/c2cc(C)n(-c3ccc(F)cc3)c2C)n1N`: “inactive”; `CCCNC(=O)COc1nc2ccccc2nc1N1CCOCC1`: “inactive”.
Turning to `CCOc1ccc(-n2c(=S)sc3c(=O)[nH]c(SCC(=O)NCC4CCCO4)nc32)cc1` (stereo not drawn), the result was inactive.
The same measure, in the same setting: under `Cc1ccc(S(=O)(=O)Nc2ccc3c(c2)C(=O)N([C@@H](C)CO)C[C@@H](C)[C@@H](CN(C)C)OCCCC[C@H](C)O3)cc1` stands “inactive”.
On the same count and under the same terms, under `CNC[C@@H]1Oc2ccc(NC(=O)NC(C)C)cc2CC(=O)N([C@@H](C)CO)C[C@@H]1C` stands “inactive”.
The same measure, in the same setting: next, `Cc1cc(CN(C)C(=O)c2cc(COc3ccc4ncccc4c3)on2)on1`: “inactive”; `O=S(=O)(NCC1CCCO1)c1cnc(Cl)c(Br)c1` (stereo not drawn): “inactive”; `CCOc1ccc2nc(N/C(N)=N/C(=S)Nc3ccc(C)c(C)c3)nc(C)c2c1`: “inactive”.
In the case of `CCSc1cc(N2CCOCC2)nc(-c2ccc(Cl)cc2)n1`, the molecule was classed as inactive.
Same read-out and setting: under `O=C(CCC(=O)c1ccccc1)NCCc1c[nH]c2ccccc12` stands “inactive”; under `COc1cccc(CC(=O)Nc2nc3c(s2)C(=O)CC(C)(C)C3)c1`, “inactive”; under `C[C@@H]1CN([C@@H](C)CO)S(=O)(=O)c2ccc(C#Cc3ccncc3)cc2O[C@@H]1CN(C)C(=O)C1CCCCC1`, “inactive”.

A short description of the next assay: general cell-killing toxicity readout – plate reader, dry powder samples, cytotoxicity control for PAX8 inhibitor project, dose response (AID 743021). The following applies: cell line, non-specific cytotoxicity counter-screen; series mostly up to 35 µM.
In the case of `CCCCn1c(O)c(N=NC(=O)Cn2c(C(F)(F)F)nc3ccccc32)c2ccccc21`, the result was inactive.
On the same count and under the same terms, under `COc1cc(OC)cc(C(=O)NCC(=O)OCC(=O)c2cc(C)n(Cc3ccco3)c2C)c1` stands “inactive”.
As for `C[C@@H]1CN([C@@H](C)CO)C(=O)Cc2cc(NS(=O)(=O)c3ccc(Cl)cc3)ccc2O[C@H]1CN(C)Cc1ccc(C(F)(F)F)cc1`, the outcome was inactive.
Still for that read-out and setting: next, `O=C(NCc1ccco1)C1CCCN(S(=O)(=O)c2ccc(Br)cc2)C1` (stereo not drawn): “inactive”.
Regarding `CC1CN(CC(O)COC(c2ccccc2)c2ccccc2)CC(C)O1` (stereo not drawn), the outcome was inactive.
Take `Cc1cc(Nc2ccc3c(c2)OCCO3)c2ccccc2n1`: the result was inactive.
Consider `CNC[C@H]1Oc2ccc(NC(=O)NC(C)C)cc2CC(=O)N([C@@H](C)CO)C[C@@H]1C`, for which the molecule was called inactive.
For the molecule `Cc1nnc(N/N=C/c2cc(C)n(-c3ccc(F)cc3)c2C)n1N`, the molecule was classed as inactive.
On the same count and under the same terms, next, `CCCNC(=O)COc1nc2ccccc2nc1N1CCOCC1`: “inactive”; `CCOc1ccc(-n2c(=S)sc3c(=O)[nH]c(SCC(=O)NCC4CCCO4)nc32)cc1` (stereo not drawn): “inactive”.
As for `COc1cccc(S(=O)(=O)NCC(=O)Nc2ccc(C(C)(C)C)cc2)c1`, the molecule was called inactive.
As to `Cc1ccc(S(=O)(=O)Nc2ccc3c(c2)C(=O)N([C@@H](C)CO)C[C@@H](C)[C@@H](CN(C)C)OCCCC[C@H](C)O3)cc1`, the molecule was called inactive.
Consider `CNC[C@@H]1Oc2ccc(NC(=O)NC(C)C)cc2CC(=O)N([C@@H](C)CO)C[C@@H]1C`, for which the molecule was classed as inactive.
Still for that read-out and setting: next, `Cc1cc(CN(C)C(=O)c2cc(COc3ccc4ncccc4c3)on2)on1`: “inactive”; `O=S(=O)(NCC1CCCO1)c1cnc(Cl)c(Br)c1` (stereo not drawn): “inactive”.
Same read-out and setting: under `COc1ccc(C(=O)NC(=S)NNC(=O)c2c(-c3ccccc3)noc2C)cc1` stands “inactive”; under `CCOc1ccc2nc(N/C(N)=N/C(=S)Nc3ccc(C)c(C)c3)nc(C)c2c1`, “inactive”; under `CCSc1cc(N2CCOCC2)nc(-c2ccc(Cl)cc2)n1`, “inactive”.
The same measure, in the same setting: under `COc1ccccc1CNC(=O)c1ccc2nc3[nH]c4ccccc4c3nc2c1` stands “inactive”.
As to `O=C(CCC(=O)c1ccccc1)NCCc1c[nH]c2ccccc12`, the result was inactive.
As to `COc1ccc2c(COC(=O)CNC(=O)C34CC5CC(CC(C5)C3)C4)cc(=O)oc2c1`, the outcome was inactive.
Same read-out and setting: next, `C[C@@H]1CN([C@@H](C)CO)S(=O)(=O)c2ccc(C#Cc3ccncc3)cc2O[C@@H]1CN(C)C(=O)C1CCCCC1`: “inactive”.
